Screens from PubChem.
The entries come from a sample that favours hits as a whole.
S aureus helic: inhibitors of S. aureus replicative helicase, primary screen, biochemical, fluorescence unwinding readout; replicative DNA helicase (DnaC/DnaB), Staphylococcus aureus; purified S. aureus helicase, fluorescence unwinding assay; inhibition, % (no concentration beside the values); 0.05% of 120,000 active; in the data active = inhibition above about 25%, passing the limit was not always enough
Sa growth 42C: S. aureus growth inhibition at 42 and 30 °C, primary screen, LtaS inhibitor project, RN4220, two temperatures; OD600, 20 h, 42 °C; stronger effect = lower value; relative growth, % (no concentration beside the values); 0.53% of 170,000 active; AID 720641, 2013;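 active = relative growth at most 50% at the other temperature and 20+ points below 30 °C, or under 10% at both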
Large screens that a line does not name were inactive.

CN1CCN(Cc2ccc(O)c3ncccc23)CC1	none
CN(C)C(=S)SSC(=S)N(C)C	Sa growth 42C -0.7 (no result: S aureus helic)
CN1CCc2cc3c(c4c2C1Cc1ccccc1-4)OCO3 (configuration not stated)	Sa growth 42C 0.1
Cc1ccc2c(c1)C1CN(C)CCC1N2Sc1ccc(Cl)cc1 (configuration not stated)	Sa growth 42C -1.3
COc1ccc(/C=C/C(=O)N2c3ccc(C)cc3C3CN(C)CCC32)cc1 (configuration not stated)	none
COC(=O)[C@@]1(C#N)C(c2cc(OC)cc(OC)c2)[C@@H](C#N)N2c3ccccc3C=C[C@@H]21 (some centres not stated)	none
COc1cc(CN2CCN(c3cccc(Cl)c3)CC2)ccc1O	none
Cn1c(=O)c2ncnnc2n(C)c1=O	Sa growth 42C 5.9
CN1CCC2(CCN(Cc3ccccc3)C2)C1 (configuration not stated)	none
OC(c1cccs1)(c1cccs1)C1CN2CCC1CC2 (configuration not stated)	none
N#CC(CCN1CCNCC1)(c1ccccc1)c1ccccc1	none
CCOC(=O)[C@]1(C#N)[C@@H]2C=CC(C(N)=O)=CN2[C@@H](C(N)=O)[C@@H]1c1ccc(Cl)cc1	none
Cc1ccccc1CC#N	none
Cc1ccc(C(O)(c2ccc(C)c(C)c2)C2CN3CCC2CC3)cc1C (configuration not stated)	Sa growth 42C 22.6
Cc1ccc2c(c1)C1CN(C)CCC1N2C(=O)Cc1cccs1 (configuration not stated)	none
CC(=O)Nc1ccc(-c2ccccc2)cc1	none (no result: S aureus helic)
CN(C)[C@@H]1C(=O)C(C(N)=O)=C(O)[C@@]2(O)C(=O)C3=C(O)c4c(O)cccc4[C@@](C)(O)[C@H]3C[C@@H]12	Sa growth 42C -0.1 (no result: S aureus helic)
O=C1C(=Cc2ccco2)C(=O)N(c2ccccc2)C(=O)N1c1ccccc1	none
N#CCc1ccc(O)cc1	none
CC(C)Nc1ccc(Nc2ccccc2)cc1	Sa growth 42C 4.5
CCCCCCCCCCCCCCCC[N+](C)(C)C	Sa growth 42C -0.5 (no result: S aureus helic)
COc1ccc2c(c1OC)C(=O)OC2C1c2cc3c(cc2CCN1C)OCO3 (configuration not stated)	none
O=C(CNC(=O)c1ccccc1)OCC1CCCN2CCCCC12 (configuration not stated)	none
N#CC1=C(N)Oc2c(c(=O)oc3ccccc23)C1Cc1ccccc1 (configuration not stated)	none
